Common to all, as to experiment: DAPPL (digital affinity profiling via proximity ligation, sequencing); 10 mM Tris-HCl pH 7.5, 50 mM NaCl, 1 mM DTT, 4% glycerol, room temperature, 30 min; GST-TFs on glutathione beads, 16-mer random dsDNA library, 0.1% formaldehyde crosslink after washing; high values mean tight binding
The target of test [1] is T1, FEV (Homo sapiens, UniProt Q99581 1-238).
T1 sequence: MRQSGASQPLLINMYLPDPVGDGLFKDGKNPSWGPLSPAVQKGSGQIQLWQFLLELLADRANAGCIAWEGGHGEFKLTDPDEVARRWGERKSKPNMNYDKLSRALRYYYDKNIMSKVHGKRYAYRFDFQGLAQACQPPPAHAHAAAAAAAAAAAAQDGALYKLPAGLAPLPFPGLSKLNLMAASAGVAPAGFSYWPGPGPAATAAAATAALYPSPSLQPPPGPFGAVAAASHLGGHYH
The following applies: protein: recombinant; tags: N-terminal GST; dsDNA, one strand shown. The gist of the method: (§1)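 Binding signal is each hexamer's read frequency for a factor divided by its frequency in the tag-only sample. The factors were GST-fused human transcription factors from yeast, captured on glutathione beads, DNA-barcoded and pooled with that sample. Pools were incubated with 200 nmole of a random double-stranded 16-mer DNA library in Tris/NaCl/DTT/glycerol buffer at room temperature for 30 min, then washed, crosslinked with 0.1% formaldehyde, proximity-ligated with BsaI/T4 ligase (1 h, 37 °C), PCR-amplified and sequenced on an Illumina NextSeq500.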

For test [2], the target named is ETV5 (Homo sapiens, UniProt P41161 1-510). The following applies: protein: recombinant; tags: N-terminal GST; dsDNA, one strand shown. The gist of the method:
as §1

For test [3], the target named is HSF1 (Homo sapiens, UniProt Q00613 1-529). The following applies: protein: recombinant; tags: N-terminal GST; chain copies: 3; dsDNA, one strand shown. The gist of the method:
as §1

Test [4] deals with T2, SPIC (Homo sapiens, UniProt Q8N5J4 1-248).
T2 sequence: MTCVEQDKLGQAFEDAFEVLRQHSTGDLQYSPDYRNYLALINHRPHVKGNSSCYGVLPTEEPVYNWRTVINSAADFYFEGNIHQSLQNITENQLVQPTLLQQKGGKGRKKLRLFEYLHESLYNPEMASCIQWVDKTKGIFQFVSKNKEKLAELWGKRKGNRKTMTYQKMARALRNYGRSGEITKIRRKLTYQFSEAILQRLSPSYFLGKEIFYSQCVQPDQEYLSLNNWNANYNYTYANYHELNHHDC
The following applies: protein: recombinant; tags: N-terminal GST; dsDNA, one strand shown. The gist of the method: as §1

Test [5] has as its target ELF4 (Homo sapiens, UniProt Q99607 1-663). The following applies: protein: recombinant; tags: N-terminal GST; dsDNA, one strand shown. A digest of the protocol:
as §1

The target in test [6] is T3, ELK4 (Homo sapiens, UniProt P28324-2 1-405).
T3 sequence: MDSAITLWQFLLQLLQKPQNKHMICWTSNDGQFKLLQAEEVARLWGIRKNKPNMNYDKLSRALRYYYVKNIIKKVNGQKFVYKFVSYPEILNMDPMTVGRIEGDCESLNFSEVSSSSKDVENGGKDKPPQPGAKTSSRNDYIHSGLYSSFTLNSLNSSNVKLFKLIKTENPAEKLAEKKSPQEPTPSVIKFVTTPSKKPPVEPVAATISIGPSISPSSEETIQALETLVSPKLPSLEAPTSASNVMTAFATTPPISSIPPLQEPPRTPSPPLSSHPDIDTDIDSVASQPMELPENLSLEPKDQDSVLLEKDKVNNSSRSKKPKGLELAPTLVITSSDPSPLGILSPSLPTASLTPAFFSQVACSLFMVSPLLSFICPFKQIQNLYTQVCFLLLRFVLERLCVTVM
The following applies: protein: recombinant; tags: N-terminal GST; dsDNA, one strand shown. A digest of the protocol: as §1

Test [7] has as its target T4, ETV2 (Homo sapiens, UniProt O00321 1-342).
T4 sequence: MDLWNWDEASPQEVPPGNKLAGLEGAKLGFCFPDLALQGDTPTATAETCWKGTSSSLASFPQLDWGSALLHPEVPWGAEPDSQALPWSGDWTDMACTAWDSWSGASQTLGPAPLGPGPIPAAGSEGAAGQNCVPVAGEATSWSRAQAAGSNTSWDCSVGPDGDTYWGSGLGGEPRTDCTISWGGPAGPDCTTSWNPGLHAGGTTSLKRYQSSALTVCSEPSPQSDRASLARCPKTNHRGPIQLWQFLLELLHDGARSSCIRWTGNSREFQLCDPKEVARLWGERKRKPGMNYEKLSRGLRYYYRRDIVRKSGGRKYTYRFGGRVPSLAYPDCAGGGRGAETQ
The following applies: protein: recombinant; tags: N-terminal GST; dsDNA, one strand shown. A digest of the protocol: as §1

Test [8] concerns the target T5, ELF3 (Homo sapiens, UniProt P78545 1-371).
T5 sequence: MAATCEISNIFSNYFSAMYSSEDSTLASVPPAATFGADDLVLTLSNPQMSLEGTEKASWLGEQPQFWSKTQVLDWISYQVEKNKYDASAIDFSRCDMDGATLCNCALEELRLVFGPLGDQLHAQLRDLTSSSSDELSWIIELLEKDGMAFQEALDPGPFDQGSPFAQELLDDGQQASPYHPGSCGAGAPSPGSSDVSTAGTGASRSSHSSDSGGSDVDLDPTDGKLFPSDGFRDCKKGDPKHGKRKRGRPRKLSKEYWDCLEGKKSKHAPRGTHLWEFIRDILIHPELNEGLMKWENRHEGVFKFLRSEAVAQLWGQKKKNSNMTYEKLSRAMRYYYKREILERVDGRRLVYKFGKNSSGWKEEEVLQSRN
The following applies: protein: recombinant; tags: N-terminal GST; dsDNA, one strand shown. The gist of the method: as §1

Test [9] deals with CRX (Homo sapiens, UniProt O43186 1-299). The following applies: protein: recombinant; tags: N-terminal GST; dsDNA, one strand shown. The gist of the method:
as §1

For test [10], the target named is ETV1 (Homo sapiens, UniProt P50549 1-477). The following applies: protein: recombinant; tags: N-terminal GST; dsDNA, one strand shown. The gist of the method:
as §1

For test [11], the target named is T6, ERF (Homo sapiens, UniProt P50548 1-548).
T6 sequence: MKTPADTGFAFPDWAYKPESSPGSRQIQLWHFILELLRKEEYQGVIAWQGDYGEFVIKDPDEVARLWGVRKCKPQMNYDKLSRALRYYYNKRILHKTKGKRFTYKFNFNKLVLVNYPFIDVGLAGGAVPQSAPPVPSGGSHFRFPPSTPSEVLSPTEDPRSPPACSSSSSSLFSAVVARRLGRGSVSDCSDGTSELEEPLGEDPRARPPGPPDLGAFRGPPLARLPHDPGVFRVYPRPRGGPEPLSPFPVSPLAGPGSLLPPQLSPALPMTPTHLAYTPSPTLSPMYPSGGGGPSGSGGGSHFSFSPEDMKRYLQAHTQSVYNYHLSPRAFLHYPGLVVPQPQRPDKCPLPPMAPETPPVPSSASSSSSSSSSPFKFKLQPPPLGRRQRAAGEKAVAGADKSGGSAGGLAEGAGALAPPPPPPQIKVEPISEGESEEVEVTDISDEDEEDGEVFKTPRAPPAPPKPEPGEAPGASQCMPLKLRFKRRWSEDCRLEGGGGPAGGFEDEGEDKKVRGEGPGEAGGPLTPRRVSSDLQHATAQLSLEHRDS
The following applies: protein: recombinant; tags: N-terminal GST; dsDNA, one strand shown. A digest of the protocol:
as §1

The target in test [12] is T7, ETV3L (Homo sapiens, UniProt Q6ZN32 1-361).
T7 sequence: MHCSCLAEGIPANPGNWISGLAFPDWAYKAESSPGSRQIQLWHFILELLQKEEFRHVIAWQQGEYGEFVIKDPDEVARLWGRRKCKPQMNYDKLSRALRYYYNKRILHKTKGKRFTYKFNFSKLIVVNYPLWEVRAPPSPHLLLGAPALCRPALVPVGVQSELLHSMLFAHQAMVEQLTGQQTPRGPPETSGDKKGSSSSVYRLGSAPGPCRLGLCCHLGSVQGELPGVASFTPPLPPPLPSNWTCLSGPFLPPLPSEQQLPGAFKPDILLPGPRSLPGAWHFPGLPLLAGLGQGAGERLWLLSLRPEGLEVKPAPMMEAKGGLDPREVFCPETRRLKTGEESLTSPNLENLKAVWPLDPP
The following applies: protein: recombinant; tags: N-terminal GST; dsDNA, one strand shown. The gist of the method: as §1

Test [13] addresses T8, ETS2 (Homo sapiens, UniProt P15036 1-469).
T8 sequence: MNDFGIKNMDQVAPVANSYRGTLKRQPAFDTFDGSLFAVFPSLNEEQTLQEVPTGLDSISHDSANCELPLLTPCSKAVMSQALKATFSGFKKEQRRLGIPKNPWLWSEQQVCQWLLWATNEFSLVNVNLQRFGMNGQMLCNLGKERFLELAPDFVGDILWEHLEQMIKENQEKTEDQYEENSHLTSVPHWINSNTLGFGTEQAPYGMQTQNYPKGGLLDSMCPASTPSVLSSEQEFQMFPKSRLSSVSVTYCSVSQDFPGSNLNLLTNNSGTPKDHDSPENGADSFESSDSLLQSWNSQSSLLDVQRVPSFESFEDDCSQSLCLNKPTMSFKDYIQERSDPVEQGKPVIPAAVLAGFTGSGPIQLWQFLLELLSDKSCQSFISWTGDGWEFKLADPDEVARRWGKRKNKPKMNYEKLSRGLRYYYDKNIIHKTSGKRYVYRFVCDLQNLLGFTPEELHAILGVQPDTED
The following applies: protein: recombinant; tags: N-terminal GST; dsDNA, one strand shown. A digest of the protocol:
as §1

For test [14], the target named is T9, SPDEF (Homo sapiens, UniProt O95238 1-335).
T9 sequence: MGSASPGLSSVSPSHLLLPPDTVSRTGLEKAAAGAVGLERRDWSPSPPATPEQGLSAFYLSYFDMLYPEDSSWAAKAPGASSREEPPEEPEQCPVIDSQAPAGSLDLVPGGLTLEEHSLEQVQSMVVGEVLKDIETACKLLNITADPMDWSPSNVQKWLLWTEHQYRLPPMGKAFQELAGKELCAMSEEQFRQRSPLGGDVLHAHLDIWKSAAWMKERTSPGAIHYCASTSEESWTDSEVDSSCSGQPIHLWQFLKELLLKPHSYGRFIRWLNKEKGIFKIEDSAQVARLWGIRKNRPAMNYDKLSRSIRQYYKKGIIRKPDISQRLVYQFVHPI
The following applies: protein: recombinant; tags: N-terminal GST; dsDNA, one strand shown. The gist of the method:
as §1

For test [15], the target named is T10, ETV7 (Homo sapiens, UniProt Q9Y603 1-341).
T10 sequence: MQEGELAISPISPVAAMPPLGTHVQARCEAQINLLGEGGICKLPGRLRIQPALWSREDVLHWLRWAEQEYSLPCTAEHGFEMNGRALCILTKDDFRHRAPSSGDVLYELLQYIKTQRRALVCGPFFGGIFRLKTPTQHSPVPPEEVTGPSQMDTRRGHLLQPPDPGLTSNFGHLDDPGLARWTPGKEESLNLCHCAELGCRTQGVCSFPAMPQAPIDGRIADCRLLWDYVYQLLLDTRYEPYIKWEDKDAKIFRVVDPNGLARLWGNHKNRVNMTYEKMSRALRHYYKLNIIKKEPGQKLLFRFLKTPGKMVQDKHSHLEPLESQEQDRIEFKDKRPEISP
The following applies: protein: recombinant; tags: N-terminal GST; dsDNA, one strand shown. A digest of the protocol: as §1

The target of test [16] is T11, ELF5 (Homo sapiens, UniProt Q9UKW6-2 1-255).
T11 sequence: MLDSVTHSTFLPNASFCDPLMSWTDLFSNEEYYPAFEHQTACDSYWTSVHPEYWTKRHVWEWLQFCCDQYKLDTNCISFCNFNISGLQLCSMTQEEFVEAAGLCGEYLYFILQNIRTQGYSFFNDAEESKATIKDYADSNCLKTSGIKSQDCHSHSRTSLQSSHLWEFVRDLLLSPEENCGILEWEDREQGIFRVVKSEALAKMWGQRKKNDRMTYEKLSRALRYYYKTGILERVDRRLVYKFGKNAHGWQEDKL
The following applies: protein: recombinant; tags: N-terminal GST; dsDNA, one strand shown. A digest of the protocol: as §1

Test [17] has as its target T12, ETV3 (Homo sapiens, UniProt P41162-2 1-143).
T12 sequence: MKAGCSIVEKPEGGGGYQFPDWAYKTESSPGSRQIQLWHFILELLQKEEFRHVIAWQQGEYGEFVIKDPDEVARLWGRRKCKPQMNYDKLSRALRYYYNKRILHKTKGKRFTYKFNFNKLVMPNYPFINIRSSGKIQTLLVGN
The following applies: protein: recombinant; tags: N-terminal GST; dsDNA, one strand shown. A digest of the protocol: as §1

Test [18] deals with ETV6 (Homo sapiens, UniProt P41212 1-452). The following applies: protein: recombinant; tags: N-terminal GST; dsDNA, one strand shown. The gist of the method: as §1
Sequence of ETV6 (P41212 whole entry): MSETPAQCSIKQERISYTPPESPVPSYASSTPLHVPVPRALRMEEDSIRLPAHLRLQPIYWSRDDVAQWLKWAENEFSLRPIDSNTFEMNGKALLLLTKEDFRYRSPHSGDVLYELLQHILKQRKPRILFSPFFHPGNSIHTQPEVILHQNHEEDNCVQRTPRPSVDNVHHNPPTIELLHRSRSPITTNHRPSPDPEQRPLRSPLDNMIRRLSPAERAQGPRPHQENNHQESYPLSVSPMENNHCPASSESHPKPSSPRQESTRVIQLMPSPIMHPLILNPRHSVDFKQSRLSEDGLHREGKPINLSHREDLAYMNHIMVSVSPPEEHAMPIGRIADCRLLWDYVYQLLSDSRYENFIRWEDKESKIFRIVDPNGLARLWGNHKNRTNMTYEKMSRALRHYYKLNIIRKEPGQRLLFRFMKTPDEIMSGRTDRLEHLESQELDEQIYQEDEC

Sequence of ETV1 (P50549 whole entry): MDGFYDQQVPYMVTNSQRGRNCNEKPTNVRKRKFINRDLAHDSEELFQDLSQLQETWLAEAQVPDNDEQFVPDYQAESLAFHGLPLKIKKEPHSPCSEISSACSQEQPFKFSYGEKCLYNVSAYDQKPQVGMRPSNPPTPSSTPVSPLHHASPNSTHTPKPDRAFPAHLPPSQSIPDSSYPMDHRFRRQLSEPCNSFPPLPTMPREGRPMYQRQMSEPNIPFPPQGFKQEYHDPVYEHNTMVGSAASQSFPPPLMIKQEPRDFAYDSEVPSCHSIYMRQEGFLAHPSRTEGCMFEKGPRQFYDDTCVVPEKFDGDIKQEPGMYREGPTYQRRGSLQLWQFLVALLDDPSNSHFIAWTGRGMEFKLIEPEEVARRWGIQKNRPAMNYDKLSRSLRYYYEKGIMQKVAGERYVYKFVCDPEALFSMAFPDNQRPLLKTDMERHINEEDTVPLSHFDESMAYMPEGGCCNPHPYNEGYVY
Sequence of CRX (O43186 whole entry): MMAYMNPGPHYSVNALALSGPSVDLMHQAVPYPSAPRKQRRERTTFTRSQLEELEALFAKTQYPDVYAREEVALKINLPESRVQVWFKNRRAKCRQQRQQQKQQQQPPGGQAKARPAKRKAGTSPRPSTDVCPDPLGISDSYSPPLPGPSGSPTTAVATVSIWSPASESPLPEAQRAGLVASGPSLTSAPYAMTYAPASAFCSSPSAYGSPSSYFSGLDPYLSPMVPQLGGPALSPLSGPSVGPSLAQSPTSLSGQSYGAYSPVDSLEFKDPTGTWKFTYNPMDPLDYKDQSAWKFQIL
Sequence of ETV5 (P41161 whole entry): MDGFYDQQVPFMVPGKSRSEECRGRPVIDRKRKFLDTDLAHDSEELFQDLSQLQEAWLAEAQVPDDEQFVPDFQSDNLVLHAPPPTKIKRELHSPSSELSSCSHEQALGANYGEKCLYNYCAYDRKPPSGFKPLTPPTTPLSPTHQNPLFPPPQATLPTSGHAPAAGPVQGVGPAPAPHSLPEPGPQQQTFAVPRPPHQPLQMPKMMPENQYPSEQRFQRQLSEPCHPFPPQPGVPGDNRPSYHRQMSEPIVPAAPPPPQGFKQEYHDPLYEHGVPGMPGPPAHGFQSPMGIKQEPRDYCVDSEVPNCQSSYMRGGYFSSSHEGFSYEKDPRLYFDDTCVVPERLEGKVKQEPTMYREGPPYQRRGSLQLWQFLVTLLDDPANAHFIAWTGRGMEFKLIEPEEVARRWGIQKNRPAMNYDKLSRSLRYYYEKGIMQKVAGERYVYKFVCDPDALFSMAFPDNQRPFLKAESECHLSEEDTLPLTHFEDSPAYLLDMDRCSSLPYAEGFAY
Sequence of HSF1 (Q00613 whole entry): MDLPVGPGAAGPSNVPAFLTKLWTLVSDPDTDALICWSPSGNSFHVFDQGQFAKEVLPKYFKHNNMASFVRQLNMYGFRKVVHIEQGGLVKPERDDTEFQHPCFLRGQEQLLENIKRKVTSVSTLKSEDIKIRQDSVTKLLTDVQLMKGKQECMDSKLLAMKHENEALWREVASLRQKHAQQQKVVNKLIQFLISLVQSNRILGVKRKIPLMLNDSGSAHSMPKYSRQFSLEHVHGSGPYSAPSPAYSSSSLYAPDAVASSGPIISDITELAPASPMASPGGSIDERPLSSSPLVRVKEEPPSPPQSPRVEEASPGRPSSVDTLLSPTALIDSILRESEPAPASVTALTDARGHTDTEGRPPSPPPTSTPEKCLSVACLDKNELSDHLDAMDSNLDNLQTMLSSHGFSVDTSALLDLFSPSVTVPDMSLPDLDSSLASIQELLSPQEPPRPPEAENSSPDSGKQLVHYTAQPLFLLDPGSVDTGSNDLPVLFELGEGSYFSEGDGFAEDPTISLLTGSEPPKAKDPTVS
Sequence of ELF4 (Q99607 whole entry): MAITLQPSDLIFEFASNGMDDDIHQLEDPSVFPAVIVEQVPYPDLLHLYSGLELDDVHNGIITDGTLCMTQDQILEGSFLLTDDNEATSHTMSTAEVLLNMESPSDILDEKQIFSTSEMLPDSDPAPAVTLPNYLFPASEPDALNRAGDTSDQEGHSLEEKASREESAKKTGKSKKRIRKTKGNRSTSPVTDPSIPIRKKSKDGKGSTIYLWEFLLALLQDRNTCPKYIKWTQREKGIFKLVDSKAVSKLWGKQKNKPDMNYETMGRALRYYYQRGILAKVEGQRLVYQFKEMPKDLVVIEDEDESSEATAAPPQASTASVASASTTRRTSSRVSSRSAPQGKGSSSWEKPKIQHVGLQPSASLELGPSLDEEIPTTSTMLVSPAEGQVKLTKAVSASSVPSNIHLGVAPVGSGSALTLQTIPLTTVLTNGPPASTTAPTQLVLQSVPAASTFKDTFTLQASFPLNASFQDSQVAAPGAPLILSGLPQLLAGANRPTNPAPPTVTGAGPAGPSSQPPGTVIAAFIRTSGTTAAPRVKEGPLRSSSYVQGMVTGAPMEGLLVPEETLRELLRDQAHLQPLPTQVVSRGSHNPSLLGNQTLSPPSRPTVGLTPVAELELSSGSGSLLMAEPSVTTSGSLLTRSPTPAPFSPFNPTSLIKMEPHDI

Take TCACTG: the binding signal in [1] was 1.22 fold enrichment (6-mer frequency, TF over GST control); in test [2], 1.15 fold enrichment (6-mer frequency, TF over GST control); in test [3] it was 1.15 fold enrichment (6-mer frequency, TF over GST control); in test [4], 1.24 fold enrichment (6-mer frequency, TF over GST control); in test [5] it was 1.17 fold enrichment (6-mer frequency, TF over GST control); in test [6], 1.14 fold enrichment (6-mer frequency, TF over GST control). Besides, the binding signal is 1.15 fold enrichment (6-mer frequency, TF over GST control) in test [7]; 1.48 fold enrichment (6-mer frequency, TF over GST control) in test [8]; 1.09 fold enrichment (6-mer frequency, TF over GST control) in [9]; 1.21 fold enrichment (6-mer frequency, TF over GST control) in test [10]; 1.17 fold enrichment (6-mer frequency, TF over GST control) in test [11]; 1.4 fold enrichment (6-mer frequency, TF over GST control) in [12]. For the same sequence, the binding signal in [13] was 1.28 fold enrichment (6-mer frequency, TF over GST control); in test [14] it was 1.16 fold enrichment (6-mer frequency, TF over GST control); in test [15], 1.3 fold enrichment (6-mer frequency, TF over GST control); in test [16] it was 1.17 fold enrichment (6-mer frequency, TF over GST control); in test [17], 1.16 fold enrichment (6-mer frequency, TF over GST control); in test [18] it was 1.2 fold enrichment (6-mer frequency, TF over GST control).

The values above are taken from paper PMC7862700, “An all-to-all approach to the identification of sequence-specific readers for epigenetic DNA modifications on cytosine”.
